According to PubChem BioAssay AID1645887 (National Center for Advancing Translational Sciences (NCATS), 2021):
Values joined by “and” are separate entries in the source; they are usually repeats but may differ in a detail not shown here. Equal values may be shown once. Hit rate of the full screen: of about 16,000 compounds, about 40 (0.2%) were called active. About 1% were inconclusive and are not listed. This excerpt belongs to a sample that is enriched for actives. More than one record can exist for a structure, and the calls need not agree. A number with no mark means an inactive call. Calls come from the whole dose curve; as a rule, active = well fitted activation curve with a large enough effect; inconclusive = small, poorly fitted or top-dose-only effect, or another doubt; inactive = no such curve, though single readings can be large or run the other way.

target: Rap guanine nucleotide exchange factor 4 (Homo sapiens) (UniProt Q8WZA2); assay: Validation qHTS for agonist of cAMP-regulated guanine nucleotide exchange factor 4 (EPAC2); conditions: EPAC2 Rap1B BODIPY-GDP exchange, fluorescence; activation: stronger effect = higher value;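 for activation: exchange makes BODIPY-GDP fluorescence drop when released from Rap1B; series mostly up to about 150 µM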
Sequence (Q8WZA2 whole entry, looked up): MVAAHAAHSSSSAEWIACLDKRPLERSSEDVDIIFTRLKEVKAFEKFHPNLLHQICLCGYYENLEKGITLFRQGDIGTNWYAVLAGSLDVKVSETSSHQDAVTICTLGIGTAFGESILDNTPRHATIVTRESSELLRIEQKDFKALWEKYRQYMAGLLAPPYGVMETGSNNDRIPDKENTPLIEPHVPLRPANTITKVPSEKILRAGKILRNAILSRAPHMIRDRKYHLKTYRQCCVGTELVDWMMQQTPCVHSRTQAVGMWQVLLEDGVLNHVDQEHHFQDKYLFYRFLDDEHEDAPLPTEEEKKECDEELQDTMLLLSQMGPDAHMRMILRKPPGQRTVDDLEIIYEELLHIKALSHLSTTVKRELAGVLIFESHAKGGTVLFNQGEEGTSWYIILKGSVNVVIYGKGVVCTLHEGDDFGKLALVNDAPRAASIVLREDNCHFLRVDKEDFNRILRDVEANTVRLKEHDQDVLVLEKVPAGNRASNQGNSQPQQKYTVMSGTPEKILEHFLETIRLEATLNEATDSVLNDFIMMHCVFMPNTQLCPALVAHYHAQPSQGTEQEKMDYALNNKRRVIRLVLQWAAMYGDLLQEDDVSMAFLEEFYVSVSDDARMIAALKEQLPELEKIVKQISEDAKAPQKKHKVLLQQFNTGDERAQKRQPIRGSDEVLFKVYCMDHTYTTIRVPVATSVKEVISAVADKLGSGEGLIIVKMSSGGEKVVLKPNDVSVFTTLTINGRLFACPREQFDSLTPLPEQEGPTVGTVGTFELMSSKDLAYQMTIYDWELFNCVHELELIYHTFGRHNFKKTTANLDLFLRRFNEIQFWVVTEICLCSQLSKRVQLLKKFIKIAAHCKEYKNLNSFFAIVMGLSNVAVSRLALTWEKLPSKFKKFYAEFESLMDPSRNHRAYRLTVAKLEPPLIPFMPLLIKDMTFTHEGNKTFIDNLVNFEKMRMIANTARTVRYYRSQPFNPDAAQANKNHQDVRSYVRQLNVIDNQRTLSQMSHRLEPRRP
Excerpt: Principle Investigator: Xiaodong Cheng Ph.D.
The University of Texas Medical Branch, […], TX
In multi-cellular eukaryotic organisms, the effects of cAMP are transduced by two ubiquitously-expressed intracellular cAMP receptors, the classic protein kinase A/cAMP-dependent protein kinase (PKA/cAPK) and the more recently discovered exchange protein directly activated by cAMP/cAMP-regulated guanine nucleotide exchange factor (EPAC/cAMP-GEF). Both PKA and EPAC are ubiquitously expressed in all tissues, and an increase in intracellular cAMP levels will lead to the activation of both PKA and EPAC. Therefore, careful dissections of the individual role and relative contribution of EPAC and PKA within the overall cAMP signaling in various model systems are critical for further elucidating the mechanism of cAMP signaling. To date no EPAC-specific antagonists and agonist, as well as isoform-specific agonists have been reported, and developing EPAC-specific pharmacological probes to determine the physiological functions that EPAC play in the overall cAMP-mediated signaling remains a major challenge within the research field. Furthermore, identified regulators of EPAC may lead to new mechanism-based therapeutic strategies specifically targeting the EPAC / cAMP-signaling components as EPAC has been implicated to play important roles in major human pathological conditions such as diabetes, heart disease, and cancer.
This qHTS will be used to screen the Molecular Libraries Small Molecule Repository (MLSMR) as a concentration-titration series using the NCGC unique quantitative screening (qHTS) platform to find activators for EPAC1. In addition, this assay will also be used as a counterscreen for the EPAC2 qHTS. This fluorescent based assay is developed and validated for EPAC1 that measures exchange using EPAC effector Rap1 complex with BODIPY-GDP, a GDP analog with a tethered fluorophores. Activators are identified by monitoring the change in fluorescence signal as the exchanged free BODIPY-GDP has a reduced fluorescence compared to Rap1-bound BODIPY-GDP. Increase in signal (activation) is the desired outcome for the EPAC1 agonist while no activity in this assay is desired for the EPAC2 agonist counterscreen.
[1] de Rooij, J., Zwartkruis, F. J., Verheijen, M. H., Cool, R. H., Nijman, S. M., Wittinghofer, A., and Bos, J.L. (1998) Nature 396, 474-477.
Briefly, three uL of reagents (100 nM EPAC2, 250 nM RAP1B-BODIPY-GDP, 50 uM GDP) were dispensed into a 1536-well Greiner black solid-bottom medium binding assay plate. Controls and test compounds (23 nL) were transferred to the plate via a Kalypsys pin tool equipped with a 1536-pin array. The plates were centrifuged at 1,000 rpm for 15 seconds followed by 5 minute incubation at room temperature. The assay plates were read at 5 minute intervals for 30 minutes in the ViewLux plate reader using 480nm excitation and 540nm emission filters. The results were normalized to the agonist positive control of 6.5 mM cAMP.
% is set by controls: 0 for no effect and ±100 for the full control effect; potency is the fitted concentration of half-maximal effect.

Row | Structure (SMILES) | Potency | activation
1 | NC(N)=NCCCCCCCCCCN=C(N)N | – | -12% and 0.499%
2 | CC1(C)C(O)CC(=O)[C@]2(C)C1CC(=O)[C@]1(C)C2CC[C@@]2(C)C(c3ccoc3)OC(=O)C3O[C@@]321 (some centres not stated) | – | -10.4%
3 | CC(C)C[C@H](NC(=O)[C@H](Cc1ccccc1)NC(=O)CNC(=O)[C@H](CO)NC(=O)[C@@H](N)Cc1ccc(O)cc1)C(=O)N[C@H](C(=O)O)[C@H](C)O | – | 9.65%
4 | CC(C)(C)c1cc(O)ccc1O | 56.2 µM (active) | -17%
5 | CC1=NCCc2c1[nH]c1cc(O)ccc21 | 100 µM (active) | –
6 | O=C1/C(=C/c2ccc(N(CCCl)CCCl)cc2)Cc2ccccc21 | – | -1.94%
7 | COc1ccc2[nH]cc(CCN(C(C)C)C(C)C)c2c1 | – | -8.55%
8 | COc1ccc2c3c([nH]c2c1)C(C)=NCC3 | – | 23% and -2.23% and 8.55%
9 | CN1CCCC2(CCN(C(=O)c3ccco3)CC2)C1 | – | 0.865%
10 | COc1cc(C[C@@H](C)N)c(OC)cc1C | – | -5.23%
11 | Cc1cc(O)ccc1Cl | – | -10.1% and -9.14%
12 | CCOC(=O)[C@]12Cc3c(cc(OC)c(OC)c3OC)[C@H]1N(Cc1ccccc1)C(=O)c1ccccc12 | – | -19.3%
13 | O=S(=O)(O)c1cc(O)ccc1O | – | -9.91%
14 | Nc1ccc(N=Nc2ccccc2)cc1 | – | -19.5%
15 | c1cnc(N2CC3(CCNCC3)C2)nc1 | – | 2.58%
16 | CN1C2CC(OC(=O)C(CO)c3ccccc3)CC1C(O)C2 (configuration not stated) | – | -0.713%
17 | CN1CCC2(CC1)CCN(C(=O)c1ccco1)CC2 | – | 1.62%
18 | NCC(O)c1cccc(O)c1 (configuration not stated) | – | -5.63%
19 | CCN1C[C@]2(COC)CC[C@H](OC)[C@@]34C5C[C@@H]6[C@@H](OC)C[C@@]7(OCO[C@@]7([C@@H](O)C23)[C@@H]14)C5[C@H]6OC (some centres not stated) | – | -3.22%
20 | [O]=[Cd] | – | -0.16%
21 | CC1=NN=C(c2ccc(N)cc2)c2cc3c(cc2C1)OCO3 | 89.1 µM (active) | -34.2%
22 | O=c1[nH]cc(N(CCCl)CCCl)c(=O)[nH]1 | 100 µM (active) | –
23 | O=C1OC2(c3cc(Br)c(O)cc3Oc3c2cc(Br)c(O)[c]3[Hg])c2ccccc21 (configuration not stated) | 3.98 µM (active) | –
24 | C[C@H]1[C@@H]2Cc3ccc(O)cc3[C@@]1(C)CCN2C | – | -8.04%
25 | C[C@]12CCC3C(CC[C@H]4C[C@H](O)CC[C@]34C)[C@@H]1CC[C@@H]2C(=O)CO (some centres not stated) | – | -7.64%
